Data: PubChem BioAssay (NCI)
Several values for one entry are separate records, joined by “and”; a condition that tells them apart may be missing. Equal values may be shown once. Compounds without any hit were thinned out: in the full panel of roughly 83,000, 20% have a hit.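 In brief: 96-well plates, 48 h treatment, single concentration, percent growth endpoint.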 Values without a mark were called inactive. Activity calls are given as the source filed them. The calls were made as follows: active = growth percent below 10; inactive = the rest.

test system: MDA-MB-468 breast; experiment: NCI-60 one-dose screen, 48 h (100 = growth as untreated, 0 = no growth, -100 = all killed); settings: 10 µM unless noted

Row | Compound | growth
1 | O=C(CCCCCCNC(=O)C(O)(O)C(F)(F)F)Nc1nc2ccccc2s1 | -12.8% (active)
2 | CN(C)c1ccc(N2Cc3ccccc3OC3=C2C(=O)c2c(O)ccc(O)c2C3=O)cn1 | -59.4% (active)
3 | C/C(=N\NC(=O)C(C)SC(C)C(=O)N/N=C(\C)c1cccnc1)c1cccnc1 (centres undefined) | 103%
4 | CC(C)(C)n1cc(-c2ccnc(NCCNS(=O)(=O)c3ccc(O)cc3)c2)c(-c2cccc(O)c2)n1 | 91.8%
5 | N#Cc1c(-c2ccc(Cl)cc2)nc(NN=Cc2cccc(O)c2)nc1N1CCOCC1 | 87.4%
6 | COc1ccc(Nc2nc(N)nc3c(=O)[nH]ccc23)cc1 | 118%
7 | Cc1nc2c(c(=O)[nH]1)C(c1ccccc1)c1ccc3ccccc3c1O2 (centres undefined) | 22.9%
8 | O=C1/C(=C/c2cccc(OCc3ccccc3)c2)Oc2cc(OCCN3CCCCC3)ccc21 | 80.4%
9 | Cc1ccc(NC(=O)c2ccc(CN3CCN(C)CC3)cc2)cc1Nc1nc(-c2cccnc2)cs1 | 25.5%
10 | Cc1cc2nc(C)c(C)nc2cc1C | 112%
11 | CCOc1ccc(-n2nc(C(=O)Nc3cc(OC)c(OC)c(OC)c3)nc2-c2cc(OC)c(OC)c(OC)c2)cc1 | 82%
12 | O=C(Nc1ccc(Oc2ccc(NC(=O)Nc3ccc([N+](=O)[O-])cc3)cc2)cc1)Nc1ccc([N+](=O)[O-])cc1 | -3.83% (active)
13 | COC(=O)c1nc(-c2ccccc2)oc1S(=O)(=O)n1nc(C)cc1N | 59.2%
14 | CNC(=O)c1cccc(Cn2nc(C)c(NC(=O)c3ccc(COc4ccc(C(F)(F)F)cc4C)cc3)c2C)c1 | -6.26% (active)
15 | N=c1sc(Cc2ccc(Cl)cc2)cn1CC(=O)c1ccc(F)cc1 | 84.7%
16 | Cn1ccc(=Nc2ccc(NC(=O)c3ccc(N=c4ccn(C)c5ccc([N+](=O)[O-])cc45)cc3)cc2)cc1 | -2.24% (active)
17 | CCCC(O)Cn1ncc(C(=O)OCC)c1NC(=O)NCc1cccc(C(F)(F)F)c1 (centres undefined) | 79.3%

Row | Compound | growth
18 | Fc1ccc(COc2ccc(Nc3ncnc4sc5c(c34)CCCC5)cc2)cc1 | 93.9%
19 | O=C(CN1CCN(C(=O)c2ccccc2)CC1)Nc1ccccc1SCc1ccccc1 | 56.4%
20 | Cc1ccc(S(=O)(=O)N2C/C(=C\c3cc(F)cc(F)c3)C(=O)/C(=C/c3cc(F)cc(F)c3)C2)cc1 | -43.3% (active)
21 | COc1ccc(NC(=O)CCCCCCNC(=O)C(O)(O)C(F)(F)F)cc1 | 31.8%
22 | COc1ccc(-c2ccccc2)cc1-c1c(Nc2cc(Cl)cc(Cl)c2O)c(=O)c1=O | -3.49% (active)
23 | O=C1Nc2ccccc2SC1c1ccccc1Cl (centres undefined) | 29.9%
24 | NS(=O)(=O)c1cc2c(cc1Cl)NC(C(Cl)Cl)NS2(=O)=O (centres undefined) | 101% and 108%
25 | CC(C)C[C@@H](NC(=O)[C@@H](Cc1ccccc1)NC(=O)c1cnccn1)B1Oc2ccc(C[C@H](NC(=O)[C@H](Cc3ccc4c(c3)OB([C@@H](CC(C)C)NC(=O)[C@@H](Cc3ccccc3)NC(=O)c3cnccn3)O4)NC(=O)[C@@H](N)CC3CCC4OB([C@@H](CC(C)C)NC(=O)[C@@H](CC5CCCCC5)NC(=O)C5CNCCN5)OC4C3)C(=O)NCCCC[C@@H]3NC(=O)[C@@H](Cc4ccccc4)NC(=O)[C@H](CC(=O)O)NC(=O)CNC(=O)[C@H](CCCNC(=N)N)NC3=O)cc2O1 (some centres undefined) | -41.5% (active)
26 | O=C(C[Si](CC(=O)c1cccc(C(F)(F)F)c1)CC(=O)c1cccc(C(F)(F)F)c1)c1cccc(C(F)(F)F)c1 | 91%
27 | Cc1ccc(-c2cc(-c3cccc4ccccc34)n3c(n2)nc2ccccc23)cc1 | 70.4%
28 | COc1cc(NS(C)(=O)=O)ccc1Nc1c2ccccc2nc2c(C)cccc12 | -14.3% (active)
29 | COC(=O)[C@H](C(C)C)n1c(=O)c2cc(OC)c(OC)cc2c2cnc3[nH]ccc3c21 | 36.5%
30 | Nc1nc(N)c2nc(-c3cccc(O)c3)c(-c3cccc(O)c3)nc2n1 | 10.4%
31 | CCn1cc2c(cc1=O)-c1nc3ccccc3c3ccnc(c13)C2=O | 72.3%
32 | COc1ccc2nc3nc4ccc[nH]c4cc3c2c1 | -36.6% (active)
33 | CCCc1cc(CCC)n2nc(N)nc2n1 | 95.8%
34 | FC(F)(F)c1cn(CCN2CCOCC2)c2ncnc(Cl)c12 | 9.54% (active)
